experiment: modulators of CIT2-GFP expression in yeast, confirmation, S. cerevisiae, GFP fusion, cherry picks, mother/daughter gates (AID 2274); settings: S. cerevisiae CIT2-GFP strain, flow cytometry, 3 h; measured here: daughter cell gate; at 10 µM; stronger effect = higher value

| SMILES | GFP response, % of DMSO |
| --- | --- |
| O=C(Nc1ccc(NC(=O)c2cc3ccccc3o2)cc1)c1ccc2c(c1)OCCO2 | 99.2% |
| Cc1ncc2c(n1)-c1cc(F)ccc1SC2 | 116% |
| Cc1ccc(S(=O)(=O)Cc2cc(F)c([N+](=O)[O-])cc2[N+](=O)[O-])cc1 | 84.1% |
| C/C(CC(=O)Nc1cc(C)ccn1)=N\NC(=O)c1cccc(F)c1 | 94.8% |
| CN=C(NC)SC1CC(=O)N(c2ccccc2)C1=O (stereo not drawn) | 93.2% |
| O=C1/C(=C\c2ccc(O)c(O)c2)SC(=S)N1Cc1ccccc1 | 119% |
| COc1cc(/C=C2\C(=O)N(CCC#N)N=C2C)c(Br)cc1OC(C)C | 94.8% |
| CCn1c(=O)c(C(=O)Nc2nc3ccccc3[nH]2)c(O)c2ccccc21 | 99.1% |
| CC1CN(c2nc3ccccn3c(=O)c2/C=C(\C#N)C(N)=O)CC(C)O1 (stereo not drawn) | 99.3% |
| CCOC(=O)CSC1=NC(=O)/C(=C\c2ccc(Cl)cc2)S1 | 81.6% |
| O=C(N/N=C/c1ccccc1Cl)c1cccc(F)c1 | 101% |
| CCN(CC)CCNC(=O)Cn1c(-c2ccccn2)nc2ccccc21 | 96.5% |
| COc1ccc(N2C(=O)C(Cl)=C(Nc3ccccc3OC)C2=O)cc1 | 97.4% |
| COc1ccc(C(=O)/C=C/c2ccccc2C(F)(F)F)cc1 | 106% |
| O=C(COc1ccc(F)cc1Cl)Nc1nc(-c2ccccn2)cs1 | 97.6% |
| COc1ccc(/C=N/NC(=O)C2(C)NC(C)(C)Cc3ccccc32)cc1 (stereo not drawn) | 99.1% |
| COc1ccc(OC)c(C2CC(c3c(-c4ccccc4)c4cc(Cl)ccc4[nH]c3=O)=NN2S(C)(=O)=O)c1 (stereo not drawn) | 96.5% |
| Cc1ccc(/C=C/C(=O)N2CC(C)CC(C)C2)o1 (stereo not drawn) | 103% |

Reference: PubChem BioAssay
